TRPML1 blocker: inhibitors of human TRPML1 channel. Q9GZU1. TRPML1-inducible cells, Ca2+ dye fluorescence, FDSS; stronger effect = lower value; inhibition of EC80 agonist-evoked calcium signal. activity change, negative = inhibition, % (concentration not given with the values). 0.02% of 390,000 active. AID 624415; in the data active = activity change below about -50%;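 also: stimulus is agonist 54-4 at its EC80 concentration; % is scaled to controls: 0 for no effect and ±100 for the full control effect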
Target sequence (Q9GZU1 whole entry, looked up): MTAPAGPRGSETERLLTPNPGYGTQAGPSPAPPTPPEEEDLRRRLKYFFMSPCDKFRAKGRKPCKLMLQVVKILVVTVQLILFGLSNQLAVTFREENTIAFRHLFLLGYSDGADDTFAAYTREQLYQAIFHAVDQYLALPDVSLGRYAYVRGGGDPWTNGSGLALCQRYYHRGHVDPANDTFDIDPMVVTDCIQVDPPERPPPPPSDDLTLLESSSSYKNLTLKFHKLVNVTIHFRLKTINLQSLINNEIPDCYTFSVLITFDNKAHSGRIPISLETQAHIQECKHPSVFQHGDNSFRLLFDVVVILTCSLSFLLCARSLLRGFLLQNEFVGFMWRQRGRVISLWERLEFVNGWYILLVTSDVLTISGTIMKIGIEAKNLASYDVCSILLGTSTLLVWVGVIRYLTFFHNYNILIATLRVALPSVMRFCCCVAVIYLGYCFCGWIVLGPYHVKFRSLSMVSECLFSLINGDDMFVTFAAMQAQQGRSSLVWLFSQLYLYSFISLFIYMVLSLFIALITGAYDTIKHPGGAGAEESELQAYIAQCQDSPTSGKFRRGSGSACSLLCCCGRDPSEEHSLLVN
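Calcium fluorescence in TRPML1-DL cells induced overnight with Tet: a 110 s read after compound pin addition, then a 110 s antagonist read after challenge with 54-4 at 4 uM final (EC80).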
TRPML1 agonist: agonists of human TRPML1 channel | 0.12% of 410,000 active | TRPML1-expressing cells, Ca2+ dye fluorescence, FDSS | Q9GZU1 | activation, % (no concentration beside the values); in the data active = activation above about 50%; also: 0% is about no effect
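Kinetic FDSS Ca2+ read in Tet-induced TRPML1-DL cells (ABD Ca8 dye plus quencher, 45-90 min RT loading): baseline, then compound, then 110 s agonist window; EC80 agonist 54-4 at 4uM final added afterwards for a 110 s antagonist window.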
TRHR ag: agonists of human TRH receptor; P34981; TRHR cells, calcium flux fluo-8, FDSS agonist mode; activation, % at 2 µM; 0.18% of 360,000 active; AID 493084; in the data active = activation above about 30%; also: 0% is about no effect
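Read-out: compound-evoked intracellular calcium rise in TRHR cells, fluo-8 dye, kinetic FDSS fluorescence at 1 s/cycle following a 10-cycle baseline. Cells cultured overnight before dye loading (30 min–1.5 h, RT).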
TRHR enhancer: allosteric enhancers of human TRH receptor; P34981; TRHR cells, fluo-8 calcium fluorescence, EC20 TRH enhancement; enhancement, % at 2 µM; 0.66% of 360,000 active; in the data active = enhancement above about 30%; also: 0% is about no effect
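TRHR-expressing cells loaded with fluo-8 calcium dye were read kinetically (ex 480/em 530) during compound addition, then stimulated with an EC20 of TRH (10 nM final). Enhancement of the Gq-mediated intracellular calcium response was scored.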
Numbers without * were called inactive; ? = inconclusive; . = no result given; ! = not confirmed by another sample. Only some compounds are listed: those with a hit (about 0.81% of all), similar ones and a draw of the others.

SMILES	TRPML1 blocker	TRPML1 agonist	TRHR ag	TRHR enhancer
c1ccc(Nc2nc(NCc3ccco3)c3ccccc3n2)cc1	-14.5	0.9	0.6	-14.4
CCN1CCc2c(sc(NC(=O)CSc3ccccc3)c2-c2nc3ccccc3s2)C1	-14.4	70.2*	147.2*	-19.9
CNc1nc(NCc2ccco2)c2ccccc2n1	.	70.1*	.	.
COc1cccc(/C=C/c2nccc3ccccc23)c1OC	.	-0.7	.	.
CN(C)c1ccc(/C=C/c2ccnc3ccccc23)c(N)c1	.	13.2	.	.
Cc1cc(C)cc(NC(=O)c2sc3nc(-c4cc5ccccc5oc4=O)[nH]c(=O)c3c2C)c1	-50.1*	0.4	0.4	-3.6
CC1CCN(C(=O)Nc2ccc3nc(-c4ccco4)c(-c4ccco4)nc3c2)CC1	.	0.1	.	.
O=C(CSc1ccc(-c2ccccn2)nn1)NCc1ccc(Cl)cc1	2.5	0.8	-0.5	31.6*
Cc1cc(/C=C/c2c(C)cnc3ccccc23)ccc1N(C)C	.	-0.4	.	.
COc1ccc(NC(=O)c2cc3c(s2)-c2c(C)cccc2OC3)cc1Cl	-0.8	0.5	0.6	49.7*
Cc1ccc(C(=O)Nc2nnc(S(=O)(=O)N3CCCCCC3)s2)cc1	-3.5	-0.2	-0.2	4.7
Cc1nn(C)c2c1c(-c1ccccc1)cc(=O)n2Cc1ccc(Cl)cc1	57.7	3.4	1.3	39.5*
CCOC(=O)c1c(NC(=O)c2ccc(S(=O)(=O)N(C)C3CCCCC3)cc2)sc2c1CCN(C(C)C)C2	-2.7	23.0	31.5*	0.3
COC(=O)C1CCN(CC(=O)Nc2ccccc2Sc2ccccc2)CC1	12.5	0.2	1.0	35.2*
Cc1cnc(C(=O)OCC(=O)Nc2cc(-c3ccccc3)nn2-c2ccccc2)cn1	-20.6	2.1	0.0	32.0*
COc1ccc(C2CC(c3ccccc3)=NN2C(=O)COC(=O)c2cc(S(=O)(=O)N3CCOCC3)ccc2Cl)cc1 (stereo not given)	-15.3	1.5	1.3	39.7*
CCC(CO)Oc1cc(NC(=O)c2ccc(OC)cc2)c2ncn(C(C)C)c2c1 (stereo not given)	-57.4*	0.0	.	.
CCC(CO)Oc1cc(NC(=O)c2cccc(OC)c2)c2ncn(C(C)C)c2c1 (stereo not given)	0.4	0.3	.	.
COC(=O)CC#N	0.3	0.0	-0.8	2.0
O=C(Nc1ccc(Br)cc1F)c1ccc2c(c1)OCCO2	-13.3	3.3	-0.1	-6.4
COc1cc2c(NC3CCN(C)CC3)nc(N3CCCN(C)CC3)nc2cc1OCCCN1CCCCC1	.	-0.5	.	.
CN(CC(=O)O)c1ccc(/C=C/c2ccnc3ccccc23)cc1	.	15.6	.	.
O=C(Nc1nnc(/C=C/c2ccccc2)s1)c1ccco1	1.0	1.1	0.5	34.3*
O=C(CN(c1ccccn1)S(=O)(=O)c1ccc(F)cc1)Nc1ccccc1	-0.1	-0.4	0.0	-8.3
CC1OC(OC2C(OC3C(O[C@H]4CC[C@]5(C)C6C=C[C@]78OC[C@@]9(CC[C@@H](C)[C@H](C)C97)[C@H](O)C[C@@]8(C)[C@]6(C)CC[C@H]5C4(C)C)OC(C)C(O)C3O)OC(CO)C(O)C2O)C(O)C(O)C1O (stereo not given in full)	.	.	58.9*	-16.7
SMILES	TRPML1 blocker	TRPML1 agonist	TRHR ag	TRHR enhancer
CCOc1ccc(C)cc1S(=O)(=O)n1nc(C)cc1C	18.4	3.6	-0.6	-3.7
Cc1sc2ccccc2[n+]1CCC[n+]1c(C)sc2ccccc21	.	-0.3	.	.
O=S(=O)(c1ccc2c(c1)OCCO2)N1CCN(S(=O)(=O)c2cccc(Cl)c2F)CC1	.	.	-0.4	0.2
Cc1ccnc2ccc(N)cc12	.	-0.4	.	.
Nc1nc[nH]c(=O)c1N	.	0.4	.	.
CN1CCc2c(sc(NC(=O)c3ccc(S(=O)(=O)N4CCCC4)cc3)c2C(N)=O)C1	34.4	1.8	1.7	10.9
Cc1cc2c(s1)c1cnn(Cc3cc(OC(F)(F)F)ccc3F)c(=O)c1n2C	.	.	-0.1	-9.0
N#C/C(=C\c1ccc(N2CCOCC2)c([N+](=O)[O-])c1)c1nc2ccccc2[nH]1	18.2	0.4	-0.1	-4.8
CN(C)/C=C1\C=C2C(=O)c3ccccc3N2C1=O	?	57.1*	249.2*	31.1*
COc1ccc(CCn2c(=S)[nH]c(=O)c3nccnc32)cc1OC	.	-1.0	.	.
CC(C)CSC1=NSC2=NC(=O)/C(=C\c3coc4ccccc4c3=O)C(=N)N12	-1.1	?	51.0*	-2.6
NS(=O)(=O)c1ccc(CCNC(=O)C2CCN(S(=O)(=O)c3ccccc3)CC2)cc1	12.1	0.0	0.4	15.2
O=C(CNC(=O)c1ccc2n[nH]nc2c1)OC(C(=O)Nc1cc(C(F)(F)F)ccc1Cl)c1ccccc1 (stereo not given)	.	.	-2.2	8.9
COc1ccc(C(=O)NC2CCCc3ccccc32)cc1OC1CCN(C(C)=O)CC1 (stereo not given)	-54.2*	0.1	-0.8	-1.8
CCCCCCCCCCCCOC(=O)N1CCN(/[N+]([O-])=N/Oc2ccc([N+](=O)[O-])cc2[N+](C)=O)CC1	-8.2	1.0	.	.
O=C(NC1=NCCS1)c1cccc(S(=O)(=O)N2CCOCC2)c1	17.3	-0.2	1.1	31.7*
O=C(Nc1nnc(S(=O)(=O)N2CCCCCC2)s1)c1ccc(Cl)cc1	20.1	-0.2	0.7	36.7*!
O=C(CSC(=S)N1CCCC1)Nc1ncc(Cl)cc1Cl	9.4	0.5	-0.4	31.4*
CCCN1CCc2c(sc(NC(=O)c3ccc(S(=O)(=O)N(C)c4ccccc4)cc3)c2C(N)=O)C1	3.1	26.7	62.7*	10.1
Cc1ccccc1S(=O)(=O)Cc1ccc(C(=O)NCCCN2CCCC2)o1	40.2	0.3	0.2	2.4
Cc1ccc(S(=O)(=O)N2CCc3cc4c(cc3C2C)OCCCO4)cc1 (stereo not given)	28.4	4.2	-1.5	-1.7
CCOC(=O)CCCC(=O)N1CCN(/[N+]([O-])=N/Oc2ccc([N+](=O)[O-])cc2[N+](=O)[O-])CC1	-10.3	1.9	.	.
Cc1cnc2c3c(cc(Cl)c2c1)-c1ccccc1S(=O)(=O)N3	-26.5	0.9	0.9	-0.1
COC(=O)c1ccc(C)c(NC(=O)CCSc2ccc(C)cc2)c1	-13.0	1.2	-0.2	34.1*
CCOc1ccc(S(=O)(=O)n2nc(C)cc2C)c2ccccc12	8.6	4.9	-1.5	35.1*
SMILES	TRPML1 blocker	TRPML1 agonist	TRHR ag	TRHR enhancer
CN(C)/[N+]([O-])=N/Oc1ccc([N+](=O)[O-])cn1	-6.4	1.7	.	.
O=C(NC1CCCC1)c1cccc(NC(=O)c2ccco2)c1	-21.5	60.2*	-0.4	4.5
CC[C@@H]1[C@H]2CCCC(=O)N3CC[C@@H](C[C@@H]1OC(=O)Nc1ccc4c(c1)OCO4)[C@@H]23	.	-0.2	.	.
Cc1nc(SCC(=O)CC(=O)OC(C)C)c(C#N)c(C)c1C	-1.0	71.2*	0.0	-4.1
CCc1ccc(NC(=O)C2(c3ccccc3)CC2(Cl)Cl)cc1 (stereo not given)	-12.4	53.9*	5.5	-2.4
N#CC(c1cccc(C(F)(F)F)c1)(c1ncc(C(F)(F)F)cc1Cl)N1CCOCC1 (stereo not given)	-6.6	56.5*	-0.1	10.9
COc1ccccc1N1CCN(c2ccc3cc(S(=O)(=O)N4CCCCC4)ccc3n2)CC1	-18.8	96.0*	0.4	0.8
Cc1csc(NC(=O)CSCC(=O)O)c1-c1nc2ccccc2s1	6.4	1.3	-0.7	4.6
Cc1ccc(NC(=O)CCCN2C(=O)C(c3ccccc3)Oc3cccnc32)c(C)c1 (stereo not given)	-8.0	-0.2	.	.
O=C(Nc1ccc(NC(=O)c2ccco2)cc1)c1ccco1	-8.2	0.2	1.2	31.3*
CC(C)(C)c1ccc(O)c(N=Cc2cccc([N+](=O)[O-])c2)c1	.	-0.4	.	.
O=C(O)C(c1ccccc1)N1C(=O)/C(=C\c2ccc(O)c(O)c2)SC1=S (stereo not given)	15.2	16.2	31.7*	-3.3

Screening data deposited in PubChem BioAssay by National Center for Advancing Translational Sciences (NCATS).
